Screening data deposited in PubChem by National Center for Advancing Translational Sciences (NCATS).
Only some compounds are listed: those with a hit (about 11% of all), similar ones and a draw of the others.
BAZ2B block – qHTS Assay for Inhibitors of BAZ2B. 360,000 compounds, 4.4% hits. Bromodomain adjacent to zinc finger domain protein 2B (Homo sapiens), Q9UIF8. AlphaScreen BAZ2B-H3K14Ac peptide displacement. Potency, µM (highest dose often 114 µM), for the others: at the highest dose activity change, negative = inhibition, most hits filed as inhibitors; note: % is set by controls: 0 for no effect and ±100 for the full control effect; nearly all actives have a fitted effect of over 60% in size
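AlphaScreen displacement of biotin-H3(5-23)K14Ac peptide (50 nM final) from BAZ2B (50 nM final) in PBS pH 7.4, 0.01% Tween-20; complex preformed 30 min RT, then compounds (top 110 uM) 30 min RT, beads 20 min dark.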
G9a block – qHTS Assay for Inhibitors of Histone Lysine Methyltransferase G9a | G9a H3K9 monomethylation, AlphaScreen, 2 h | Potency, µM (highest dose often 102 µM), inactives show at the highest dose activity, negative = inhibition, hits mostly inhibitors | 350,000 compounds, 8.8% hits | Histone-lysine N-methyltransferase EHMT2 (Homo sapiens), Q96KQ7; note: % is set by controls: 0 for no effect and ±100 for the full control effect; nearly all actives have a fitted effect of over 75% in size
Target sequence (Q96KQ7 913-1193 limits assumed): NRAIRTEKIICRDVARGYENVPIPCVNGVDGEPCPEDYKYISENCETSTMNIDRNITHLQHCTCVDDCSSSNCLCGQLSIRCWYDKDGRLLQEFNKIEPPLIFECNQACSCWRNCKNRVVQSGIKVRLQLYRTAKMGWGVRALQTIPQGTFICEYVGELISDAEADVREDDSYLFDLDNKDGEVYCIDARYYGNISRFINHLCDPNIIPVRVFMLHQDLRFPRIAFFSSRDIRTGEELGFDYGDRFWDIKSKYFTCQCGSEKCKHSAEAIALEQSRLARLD
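Methyltransferase reactions run at room temperature for 2 h (20 nM enzyme, 500 nM biotin-H3K9 peptide, 20 uM SAM) after a 15 min compound preincubation; product detected by AlphaScreen beads and anti-H3K9me1 antibody.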
L3MBTL1 block – qHTS Assay for the Inhibitors of L3MBTL1; Lethal(3)malignant brain tumor-like protein 1 (Homo sapiens), Q9Y468; AlphaScreen L3MBTL1–H3K9me1 peptide binding; Potency, µM (highest dose often 57.1 µM), for inactives: at the top dose activity, negative = inhibition, most hits filed as inhibitors; 230,000 compounds, 0.66% hits; AID 485360, 2010; note: % is set by controls: 0 for no effect and ±100 for the full control effect; nearly all actives have a fitted effect of over 60% in size
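AlphaScreen assay: L3MBTL1 (50 nM final) was preincubated 30 min at room temperature with biotinylated H3(1-15)K9me1 peptide (75 nM final), then 30 min with library compounds; streptavidin donor and nickel chelate acceptor beads (10 ug/mL final) added, 30 min dark.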
JMJD2A Tudor – qHTS Assay for Inhibitors of JMJD2A-Tudor Domain; AlphaScreen JMJD2A-Tudor / H3K4me3 peptide binding; 390,000 compounds, 4.4% hits; Potency, µM (titrated, usually from 114 µM), without a hit: at the top dose activity change, negative = inhibition, usual class: inhibitors; note: % is set by controls: 0 for no effect and ±100 for the full control effect; nearly all actives have a fitted effect of over 50% in size
HP1b binding inh – HTS for Inhibitors of HP1-beta Chromodomain Interactions with Methylated Histone Tails; Chromobox protein homolog 1 (Homo sapiens), P83916; AlphaScreen HP1-beta / biotin-H3K9me3 peptide binding; Potency, µM (titrated, usually from 114 µM), for inactives: at the highest dose activity change, negative = inhibition, most hits filed as inhibitors; 390,000 compounds, 0.56% hits; note: nearly all actives have a fitted effect of over 70% in size
Target sequence (P83916 whole entry, looked up): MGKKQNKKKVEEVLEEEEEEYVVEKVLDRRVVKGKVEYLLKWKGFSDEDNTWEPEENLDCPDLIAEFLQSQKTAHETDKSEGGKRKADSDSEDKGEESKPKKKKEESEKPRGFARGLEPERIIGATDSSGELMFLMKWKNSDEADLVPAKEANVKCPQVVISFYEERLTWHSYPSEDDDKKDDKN
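HP1-beta protein (50 nM final) preincubated 30 min at room temperature with biotinylated H3(1-18)K9me3 peptide (50 nM) in PBS pH 7.4, 0.01% Tween-20, then compound added for 30 min. AlphaScreen streptavidin donor/nickel chelate acceptor beads (10 ug/mL final), 30 min dark, luminescence read.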
Active calls of the source: *; ? = inconclusive; nt = no result shown; [ ] = dose if it differs, or a comment. Calls come from the whole dose curve; as a rule, active = well fitted inhibition curve with a large enough effect; inconclusive = small, poorly fitted or top-dose-only effect; inactive = no such curve, though single readings can be large or run the other way. Potency is the fitted concentration of half-maximal effect.

SMILES	BAZ2B block	G9a block	L3MBTL1 block	JMJD2A Tudor	HP1b binding inh
Nc1nc(NCc2ccc(F)cc2)c2[nH]cnc2n1	nt	nt	nt	-11.3%	33.3%
O=[S+]([O-])(/C=C/c1nc(Nc2cc(F)cc(F)c2)c2ncn(CC(F)F)c2n1)c1ccccc1	nt	nt	nt	-15.1%	nt
Cc1ccc(NC(=O)c2ccc(NC(=O)N3CCSc4nc(C)cc(C)c43)cc2)c(Cl)c1	-8.7%	-34.3%[59 µM]	nt	-2.8%	15.1%
Cc1[nH]c(=O)[nH]c(=O)c1NC(=O)c1sc2nc3c(C)cccc3cc2c1N	-9.8%	10µM*	-2.1%	-21.4%	21.9%
O=[N+]([O-])c1cccnc1Sc1ccc(Br)cc1	nt	nt	nt	56.2µM*	?
Cc1c(C(=O)NC(=S)Nc2ccc(NC(=O)c3cccs3)cc2)oc2ccccc12	50.1µM*	1.41µM*	-10.5%	-7.4%[11.4 µM]	32.7%
O=C(c1ccco1)N1CCn2cccc2C1c1ccccc1 (stereo unspecified)	35.5µM*	?	?	50.1µM*	70.8µM*
Clc1ccccc1OCCN1CCCCC1	-2.8%	?	-8.9%	22.4µM*	?
Cc1ccc(-n2c(Cc3cccs3)nnc2SCC(=O)Nc2ccc(S(N)(=O)=O)cc2)cc1	4.2%	44.7µM*	-3.6%	-25.7%	6.1%
CC(C)(C)OC(=O)N1CCC(c2c(C(=O)NC3CCCCC3)cnn2-c2cccc(Cl)c2)CC1	4.5%[57.1 µM]	-10.8%[59 µM]	nt	-32.4%	-7.3%
CCn1nc([N+](=O)[O-])c2c(-c3nc4ccccc4o3)c(N)n(CCCOC)c2c1=O	56.2µM*	?	nt	?	-1.3%
CCOc1ccc(-n2c(=O)c3c(C)c(C(=O)N(C)C)sc3n(CC(=O)Nc3c(C)cc(C)cc3C)c2=O)cc1	-9.4%	7.8%[59 µM]	nt	-20.0%	9.5%
Fc1ccc(-n2c(CN3CCCCC3)n[nH]c2=S)cc1	-11.0%	44.7µM*	-4.7%	?	41.2%
Cc1ccc(S(=O)(=O)N2CCN(c3nc(-c4ccncc4)nc4ccccc34)CC2)cc1	nt	nt	nt	?	13.3%
Fc1ccc(N2CCN(Cc3ccccn3)CC2)cc1	50.1µM*	3.55µM*	3.6%	11.2µM*	?
COC(=O)CSc1ccc(S(=O)(=O)N2CCC(C)CC2)cc1[N+](=O)[O-]	-18.3%	-9.8%	3.0%	-10.6%	14.6%
COCCN1CC(C(=O)N2CCC(Oc3ccccc3OC)CC2)CCC1=O (stereo unspecified)	-9.2%	25.8%	nt	-4.1%	25.1%
COc1ccc(CC(=O)Nc2nnc3n2CCS3)cc1	?	?	nt	56.2µM*	16.5%[57 µM]
CCc1ccccc1NC(=O)Cn1nc(N2CCN(c3ccccc3OC)CC2)ccc1=O	-22.7%	-6.8%[59 µM]	nt	-24.4%	16.4%
O=C(O)c1csc(N/N=C/c2ccc(Br)cc2)n1	79.4µM*	35.5µM*	-18.2%	-19.6%	30.4%
O=C(Nc1cccnc1)C12CC3CC(CC(C3)C1)C2	-11.2%	-2.6%	1.6%	-14.3%	27.3%
O=C(CCCN1C(=O)/C(=C/c2cccs2)SC1=S)Nc1cccc(O)c1	?	28.2µM*	nt	39.8µM*	?
Cc1cccc(NC(=O)CSc2nc(C3CCCC3)nc3c2c(=O)n(C)c(=O)n3C)c1C	0.7%	21.0%[59 µM]	nt	-10.7%	16.8%[57 µM]
COc1ccc(N2CCN(C(=O)C3CCN(S(=O)(=O)c4cn(C)cn4)CC3)CC2)cc1	-16.0%	-18.3%[12.7 µM]	nt	-7.9%	19.0%
O=C(c1ccccc1)c1ccc(OCCCN2CCCCC2)cc1	31.6µM*	8.91µM*	nt	7.94µM*	-35.3%
SMILES	BAZ2B block	G9a block	L3MBTL1 block	JMJD2A Tudor	HP1b binding inh
CCCc1cc(=O)oc2cc(C)cc(OC(C)C(=O)NCCCN3CCOCC3)c12 (stereo unspecified)	-31.2%	-0.8%[59 µM]	nt	-13.1%	29.1%
COc1ccc(-c2cc(=O)oc3c(O)c(O)ccc23)cc1	?	8.91µM*	nt	?	-32.2%
CCOC(=O)C1CCN(CC(C)(C)NS(=O)(=O)c2ccc(Cl)cc2)CC1	50.1µM*	11.2µM*	nt	3.16µM*	79.4µM*
Cc1cc(C)nc(-n2nc(C)c(Sc3ccc(F)cc3)c2N)n1	-3.7%	50.1µM*	-8.5%	?	29.1%
COc1cccc(-c2nnc3n2N=C(c2c(OC)cccc2OC)CS3)c1	nt	nt	nt	-18.6%	nt
COCCCn1c(Cc2csc(Nc3ccccc3)n2)nnc1SCC(N)=O	56.2µM*	6.31µM*	-13.2%	?	-18.6%
Cc1cccc(C)c1NC(=O)Nc1cccs1	-2.6%	50.1µM*	nt	-8.4%	6.5%
CCOc1ccccc1N1CCN(C(=O)c2ccc3[nH]c4c(c3c2)CCCC4)CC1	39.8µM*	39.8µM*	-27.6%	44.7µM*	?
CCOc1ccc(NC(=O)CN(C)S(=O)(=O)c2ccc3[nH]c4c(c3c2)CCCC4)cc1	?	10µM*	nt	?	-37.5%
CCc1nnc(NC(=O)C2Cc3ccccc3CN2S(=O)(=O)c2cccs2)s1 (stereo unspecified)	-1.0%	14.1µM*	-15.0%	-34.2%	29.7%
CCOCCCNC(=O)Cn1ncc2c([nH]c3ccccc32)c1=O	0.7%	-3.3%[59 µM]	nt	7.9%	19.2%
CN1CCN(S(=O)(=O)c2ccc(N(C)Cc3ccc(C(F)(F)F)cc3)c([N+](=O)[O-])c2)CC1	39.8µM*	-13.3%[12.7 µM]	-22.9%	25.1µM*	?
Cc1cc2c(s1)c1cnn(Cc3c(C)cc(F)cc3C)c(=O)c1n2C	nt	nt	nt	-15.8%	nt
CCn1c(=O)n(CC)c2cc(N3CCCC3)c(NC(=O)c3ccc(C)c([N+](=O)[O-])c3)cc21	-32.3%	8.91µM*	nt	?	11.8%
C=C1C(c2ccc(C)cc2)=CCc2cc(C)cc(C)c21	nt	28.8%[59 µM]	nt	nt	nt
CC(C)(C)OC(=O)N1CCC(c2c(C(=O)N3CCN(c4ccccn4)CC3)cnn2-c2cccc(F)c2)CC1	3.3%[57.1 µM]	-23.2%[59 µM]	nt	-18.1%	13.5%
Cc1cccc(OCC(=O)Nc2cc(S(=O)(=O)N3CCCCC3)ccc2N2CCN(C)CC2)c1	nt	-19.3%	-28.4%	-26.6%	3.9%[57 µM]
c1ccc(-c2csc(Nc3ncccn3)n2)cc1	8.3%	-0.6%[59 µM]	1.0%	10.0%	8.4%
Cc1nncn1-c1ccc(C(=O)Nc2cc(F)ccc2F)cc1	11.0%	4.5%[59 µM]	nt	3.5%	22.5%[57 µM]
Cc1ccc(C)c(OCC(=O)Nc2nonc2NC(=O)COc2cc(C)ccc2C)c1	?	15.8µM*	nt	-23.5%	32.6%
CNC1C(O)C(O)C(CO)O[C@H]1OC1C(O[C@@H]2C(O)C(O)[C@@H](N=C(N)N)C(O)C2N=C(N)N)OC(C)[C@]1(O)C=O (stereo partly specified)	nt	-26.9%[2.33 µM]	nt	nt	nt
CCc1cc2c(-c3ccccc3)cc(=O)oc2c2c1OCN(Cc1ccc(F)cc1)C2	8.4%	19.3%[59 µM]	nt	0.7%	81.4%
CCC(C(=O)NCCc1ccc(Cl)cc1)n1ccc2cc(S(=O)(=O)N3CCCCC3)ccc21 (stereo unspecified)	-14.8%	-26.4%[59 µM]	nt	-8.3%	15.0%
